# Results reported in PubChem BioAssay (NCATS).
# Inconclusive results are not listed. A call without a number means that no potency is given here. Calls of active or inactive are those of the source. Unless noted, the call rests on the fitted dose curve; in most records, active means well fitted curve in the direction sought with a large enough effect; inconclusive means small, poorly fitted or top-dose-only effect, or another doubt; inactive means no such curve, though single readings can be large; an effect the other way counts as inactive or inconclusive.
# Experiments:
# [1] = target: Transient receptor potential cation channel subfamily V member 1 (Homo sapiens) (UniProt Q8NER1); assay: HTS Assay for Compounds that Act as Enhancers of the Vanilloid Receptor 1 (AID 488979)
# In short: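 TRPV1 cells loaded with Fluo-8 calcium dye; compound added and Ca2+ signal (ex 480/em 520 nm) followed 3 min, then capsaicin at EC20 added and read 2 more min to detect enhancement.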
# [2] = target: Thyrotropin receptor (Homo sapiens) (UniProt P16473); assay: qHTS Assay for Antagonists of the Thyroid Stimulating Hormone Receptor (AID 488980); further: series mostly up to about 58 µM
# Chain of Thyrotropin receptor (Homo sapiens) (P16473 whole entry, looked up): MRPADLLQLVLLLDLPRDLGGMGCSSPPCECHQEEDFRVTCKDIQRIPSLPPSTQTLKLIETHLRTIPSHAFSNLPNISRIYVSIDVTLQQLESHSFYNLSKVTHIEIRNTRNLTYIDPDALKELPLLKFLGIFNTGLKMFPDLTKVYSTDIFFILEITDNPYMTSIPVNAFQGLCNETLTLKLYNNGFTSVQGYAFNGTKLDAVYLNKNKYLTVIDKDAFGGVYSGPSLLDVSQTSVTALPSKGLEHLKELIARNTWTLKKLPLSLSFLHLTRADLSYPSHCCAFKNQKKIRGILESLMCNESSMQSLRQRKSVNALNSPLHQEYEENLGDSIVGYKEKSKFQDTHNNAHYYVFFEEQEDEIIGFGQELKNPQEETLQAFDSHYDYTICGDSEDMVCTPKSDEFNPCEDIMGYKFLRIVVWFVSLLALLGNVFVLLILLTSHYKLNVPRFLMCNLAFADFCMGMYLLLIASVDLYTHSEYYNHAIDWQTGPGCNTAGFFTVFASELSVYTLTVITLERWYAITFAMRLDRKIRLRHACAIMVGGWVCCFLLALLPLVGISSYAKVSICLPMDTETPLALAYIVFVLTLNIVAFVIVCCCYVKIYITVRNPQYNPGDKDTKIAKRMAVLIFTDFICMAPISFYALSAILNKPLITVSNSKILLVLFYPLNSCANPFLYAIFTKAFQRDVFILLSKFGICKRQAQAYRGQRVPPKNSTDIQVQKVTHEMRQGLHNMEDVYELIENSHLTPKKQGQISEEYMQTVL
# In short: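 Inhibition of cAMP raised by EC80 TSH (4 nM final) was read by HTRF, with lysate cAMP competing against cAMP-d2 for cryptate antibody after 30 min at room temperature. The cells were transfected HEK293 held in phosphodiesterase inhibitor RO 20-1724 at 70 uM.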
# [3] = target: D(1A) dopamine receptor (Homo sapiens) (UniProt P21728); assay: HTS Assay for Allosteric Agonists of the Human D1 Dopamine Receptor: Primary Screen for Agonists (AID 488981)
# Chain of D(1A) dopamine receptor (Homo sapiens) (P21728 whole entry, looked up): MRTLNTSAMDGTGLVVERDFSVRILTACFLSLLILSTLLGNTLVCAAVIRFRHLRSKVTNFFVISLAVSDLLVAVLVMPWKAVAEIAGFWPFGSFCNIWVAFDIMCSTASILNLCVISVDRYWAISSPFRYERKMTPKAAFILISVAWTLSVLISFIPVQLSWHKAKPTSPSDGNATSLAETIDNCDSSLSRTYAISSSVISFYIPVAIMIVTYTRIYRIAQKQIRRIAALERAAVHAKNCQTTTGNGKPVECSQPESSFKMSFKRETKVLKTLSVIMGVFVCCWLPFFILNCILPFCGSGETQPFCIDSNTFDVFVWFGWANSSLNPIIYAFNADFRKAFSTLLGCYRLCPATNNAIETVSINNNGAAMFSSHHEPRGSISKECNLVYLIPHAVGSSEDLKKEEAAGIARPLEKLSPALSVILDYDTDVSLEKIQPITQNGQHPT
# In short: (§1)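 Tetracycline-induced HEK293 Trex D1 cells with forced coupling to calcium, loaded with no-wash calcium dye; kinetic fluorescence read 180 s after compound addition for agonism, then a further 180 s after an EC20 dopamine challenge for potentiation.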
# [4] = target: D(1A) dopamine receptor (Homo sapiens) (UniProt P21728); assay: HTS Assay for Allosteric Agonists of the Human D1 Dopamine Receptor: Primary Screen for Potentiators (AID 488982)
# In short: as §1
# [5] = target: D(1A) dopamine receptor (Homo sapiens) (UniProt P21728); assay: HTS Assay for Allosteric Agonists of the Human D1 Dopamine Receptor: Primary Screen for Antagonists (AID 488983);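 further: calcium flux response to an EC80 dopamine challenge measured with no-wash dye; nearly all actives have a fitted effect of over 65% in size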
# In short: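 Screening of inducible HEK293 T-REx D1 cells: compound first, EC80 dopamine 180 s later, each phase read kinetically for calcium over 180 s.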
# [6] = Validation screen for small molecules that induce genotoxicity in human embryonic kidney (HEK293T) cells expressing luciferase-tagged ELG1 (AID 493106)
# In short: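 Reporter-gene quantitative HTS in HEK293T cells carrying luciferase-tagged ELG1, whose level climbs under genotoxic stress. Compound exposure lasts 16 hr at 37 °C before luciferase detection.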
# [7] = target: Thyrotropin-releasing hormone receptor (Homo sapiens) (UniProt P34981); assay: qHTS for Small Molecule Agonists and Allosteric Enhancers of Human TRH Receptor: Validation Screen for Agonists (AID 493127;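 active means calcium activation more than 3 SD above the typical response in the agonist read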;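 further: intracellular calcium rise by fluo-8 fluorescence before TRH EC20 addition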); settings: TRH receptor agonist cell assay; at 2 µM; stronger effect = higher value
# Chain of Thyrotropin-releasing hormone receptor (Homo sapiens) (P34981 whole entry, looked up): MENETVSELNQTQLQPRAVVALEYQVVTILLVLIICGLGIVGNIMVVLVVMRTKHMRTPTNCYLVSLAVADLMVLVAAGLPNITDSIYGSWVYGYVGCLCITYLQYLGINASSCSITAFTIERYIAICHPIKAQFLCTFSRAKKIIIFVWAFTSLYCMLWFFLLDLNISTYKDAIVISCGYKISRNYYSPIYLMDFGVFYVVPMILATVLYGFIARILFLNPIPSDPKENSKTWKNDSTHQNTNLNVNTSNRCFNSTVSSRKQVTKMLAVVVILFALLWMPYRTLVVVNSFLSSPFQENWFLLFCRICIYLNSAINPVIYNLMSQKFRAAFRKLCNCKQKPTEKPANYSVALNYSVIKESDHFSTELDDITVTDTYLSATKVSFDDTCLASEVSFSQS
# In short: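 Gq-coupled calcium mobilization in TRHR cells after compound addition, monitored kinetically with fluo-8 dye on an FDSS reader.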
# [8] = qHTS for Inhibitors of Cell Surface uPA Generation: Validation Assay (AID 493164);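 further: RAW 264.7 macrophage cells exposed to compound for 18 h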
# In short: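 RAW 264.7, 4000 cells/well, o/n plating; cpd 7-pt 1:5 dilution 2.45 nM–38.3 uM final; 18 h, 37 C/5% CO2; ATP-Lite, 5 s luminescence exposure.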
# [9] = target: Galactokinase (Homo sapiens) (UniProt P51570); assay: qHTS Validation Assay for Inhibitors of Human Galactokinase (GALK) (AID 493189)
# Chain of Galactokinase (Homo sapiens) (P51570 whole entry, looked up): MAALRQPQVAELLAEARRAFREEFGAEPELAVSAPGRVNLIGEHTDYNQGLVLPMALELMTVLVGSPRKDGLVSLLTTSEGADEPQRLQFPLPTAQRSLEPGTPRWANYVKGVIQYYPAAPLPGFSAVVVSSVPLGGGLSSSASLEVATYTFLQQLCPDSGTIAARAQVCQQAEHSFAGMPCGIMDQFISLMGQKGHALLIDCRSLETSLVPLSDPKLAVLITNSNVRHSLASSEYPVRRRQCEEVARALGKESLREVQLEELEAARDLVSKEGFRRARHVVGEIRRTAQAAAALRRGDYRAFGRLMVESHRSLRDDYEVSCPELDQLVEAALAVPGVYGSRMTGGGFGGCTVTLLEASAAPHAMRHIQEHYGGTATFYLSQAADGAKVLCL
# In short: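 Inhibition was measured as remaining ATP, detected by luciferase luminescence after a 1 h room-temperature reaction. Final conditions: 5 nM GALK, 100 uM galactose, 35 uM ATP, pH 8.0 HEPES buffer.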
# [10] = Validation screen for small molecules that induce DNA re-replication in SW480 colon adenocarcinoma cells (AID 504364)
# In short: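 Cells are treated 48 hr with test compound, stained 40 min with Hoechst at 37 C, and scanned for nuclear fluorescence; compounds inducing re-replication increase nuclei with elevated intensity.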
# [11] = target: Peptidyl-prolyl cis-trans isomerase NIMA-interacting 1 (Homo sapiens) (UniProt Q13526); assay: qHTS Validation Assay to Find Inhibitors of Pin1 (AID 504536; active means well fitted inhibition curve with a large enough effect in the polarisation, with a control signal flat, not every such curve was filed as active; the % refers to the polarisation)
# Chain of Peptidyl-prolyl cis-trans isomerase NIMA-interacting 1 (Homo sapiens) (Q13526 whole entry, looked up): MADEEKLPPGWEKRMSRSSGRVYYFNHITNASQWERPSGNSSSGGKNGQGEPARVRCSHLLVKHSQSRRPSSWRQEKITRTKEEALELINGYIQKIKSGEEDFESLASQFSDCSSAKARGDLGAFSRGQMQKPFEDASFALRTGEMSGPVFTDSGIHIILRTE
# In short: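 Fluorescence polarization competition: compounds (titration) displace HiFluor-488-labeled Pin1-1b peptide from Pin1 (0.3 uM final) in pH 7.5 HEPES buffer with DTT, 10 min at room temperature; %Activity normalized to no-enzyme wells, curves fitted.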
# [12] = target: Phosphoglycerate kinase, glycosomal (Trypanosoma brucei brucei) (UniProt P07378); assay: qHTS Validation Assay to Find Inhibitors of Phosphoglycerate Kinase (AID 504547)
# Chain of Phosphoglycerate kinase, glycosomal (Trypanosoma brucei brucei) (P07378 whole entry, looked up): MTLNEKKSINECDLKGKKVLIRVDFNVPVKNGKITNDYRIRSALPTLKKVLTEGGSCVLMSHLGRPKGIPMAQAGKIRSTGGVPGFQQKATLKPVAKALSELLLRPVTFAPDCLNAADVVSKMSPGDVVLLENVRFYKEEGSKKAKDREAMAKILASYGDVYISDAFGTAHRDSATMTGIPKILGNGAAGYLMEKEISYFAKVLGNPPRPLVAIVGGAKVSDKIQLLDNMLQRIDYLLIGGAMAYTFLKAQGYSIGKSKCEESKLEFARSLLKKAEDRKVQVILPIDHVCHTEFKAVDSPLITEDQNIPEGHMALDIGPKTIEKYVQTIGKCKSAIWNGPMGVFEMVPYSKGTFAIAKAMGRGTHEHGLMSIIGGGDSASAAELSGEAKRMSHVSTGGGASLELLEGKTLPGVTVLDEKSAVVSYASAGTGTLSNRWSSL
# In short: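 PGK activity was coupled to GAPDH (100nM final), which generates the unstable substrate 1,3-bisphosphoglycerate in-well. Reactions ran 60 minutes at room temperature in 100mM TEA pH 7.6, 5mM MgCl2, 0.01% Tween-20, then Kinase-Glo Plus luminescence was read.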
# [13] = target: phosphoglycerate mutase (Leishmania major) (UniProt Q4Q090); assay: qHTS Validation Assay to Find Inhibitors of Phosphoglycerate Mutase (AID 504548); settings: Potency: inhibition qHTS; further: series mostly up to about 58 µM
# Chain of phosphoglycerate mutase (Leishmania major) (Q4Q090 1-553): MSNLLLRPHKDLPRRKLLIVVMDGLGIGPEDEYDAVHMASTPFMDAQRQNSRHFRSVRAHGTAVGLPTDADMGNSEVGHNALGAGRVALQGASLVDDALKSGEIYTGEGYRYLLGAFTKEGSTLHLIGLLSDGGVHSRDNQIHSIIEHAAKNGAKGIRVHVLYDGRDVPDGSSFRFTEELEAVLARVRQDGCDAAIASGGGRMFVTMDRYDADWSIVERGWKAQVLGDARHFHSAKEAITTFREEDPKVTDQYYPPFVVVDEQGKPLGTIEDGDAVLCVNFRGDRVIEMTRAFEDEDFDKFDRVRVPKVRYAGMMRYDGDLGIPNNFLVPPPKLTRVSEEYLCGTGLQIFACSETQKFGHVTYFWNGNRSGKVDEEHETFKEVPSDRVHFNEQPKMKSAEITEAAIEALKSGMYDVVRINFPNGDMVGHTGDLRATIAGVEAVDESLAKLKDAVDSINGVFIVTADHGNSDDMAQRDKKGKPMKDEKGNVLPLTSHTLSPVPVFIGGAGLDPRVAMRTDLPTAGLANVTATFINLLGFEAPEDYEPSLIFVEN
# In short: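 Luminescent end-point read-out via Kinase-GloPlus after a 10-minute development. Reaction: 1.25nM Leishmania major PGAM with substrate and compound, 45 minutes at room temperature in TEA buffer (pH 7.6) with MgCl2 and Tween-20.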
# [14] = target: ATPase family AAA domain-containing protein 5 (Homo sapiens) (UniProt Q96QE3); assay: Validation screen for small molecules that inhibit ELG1-dependent DNA repair in human embryonic kidney (HEK293T) cells expressing luciferase-tagged ELG1 (AID 493107);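 further: cells co-treated with the DNA-damaging agent 5-fluorouridine alongside compound; series mostly up to about 46 µM; inhibitors lower the ELG1-luciferase luminescence signal; nearly all actives have a fitted effect of over 70% in size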
# Chain of ATPase family AAA domain-containing protein 5 (Homo sapiens) (Q96QE3 whole entry, looked up, the tested form may be a part): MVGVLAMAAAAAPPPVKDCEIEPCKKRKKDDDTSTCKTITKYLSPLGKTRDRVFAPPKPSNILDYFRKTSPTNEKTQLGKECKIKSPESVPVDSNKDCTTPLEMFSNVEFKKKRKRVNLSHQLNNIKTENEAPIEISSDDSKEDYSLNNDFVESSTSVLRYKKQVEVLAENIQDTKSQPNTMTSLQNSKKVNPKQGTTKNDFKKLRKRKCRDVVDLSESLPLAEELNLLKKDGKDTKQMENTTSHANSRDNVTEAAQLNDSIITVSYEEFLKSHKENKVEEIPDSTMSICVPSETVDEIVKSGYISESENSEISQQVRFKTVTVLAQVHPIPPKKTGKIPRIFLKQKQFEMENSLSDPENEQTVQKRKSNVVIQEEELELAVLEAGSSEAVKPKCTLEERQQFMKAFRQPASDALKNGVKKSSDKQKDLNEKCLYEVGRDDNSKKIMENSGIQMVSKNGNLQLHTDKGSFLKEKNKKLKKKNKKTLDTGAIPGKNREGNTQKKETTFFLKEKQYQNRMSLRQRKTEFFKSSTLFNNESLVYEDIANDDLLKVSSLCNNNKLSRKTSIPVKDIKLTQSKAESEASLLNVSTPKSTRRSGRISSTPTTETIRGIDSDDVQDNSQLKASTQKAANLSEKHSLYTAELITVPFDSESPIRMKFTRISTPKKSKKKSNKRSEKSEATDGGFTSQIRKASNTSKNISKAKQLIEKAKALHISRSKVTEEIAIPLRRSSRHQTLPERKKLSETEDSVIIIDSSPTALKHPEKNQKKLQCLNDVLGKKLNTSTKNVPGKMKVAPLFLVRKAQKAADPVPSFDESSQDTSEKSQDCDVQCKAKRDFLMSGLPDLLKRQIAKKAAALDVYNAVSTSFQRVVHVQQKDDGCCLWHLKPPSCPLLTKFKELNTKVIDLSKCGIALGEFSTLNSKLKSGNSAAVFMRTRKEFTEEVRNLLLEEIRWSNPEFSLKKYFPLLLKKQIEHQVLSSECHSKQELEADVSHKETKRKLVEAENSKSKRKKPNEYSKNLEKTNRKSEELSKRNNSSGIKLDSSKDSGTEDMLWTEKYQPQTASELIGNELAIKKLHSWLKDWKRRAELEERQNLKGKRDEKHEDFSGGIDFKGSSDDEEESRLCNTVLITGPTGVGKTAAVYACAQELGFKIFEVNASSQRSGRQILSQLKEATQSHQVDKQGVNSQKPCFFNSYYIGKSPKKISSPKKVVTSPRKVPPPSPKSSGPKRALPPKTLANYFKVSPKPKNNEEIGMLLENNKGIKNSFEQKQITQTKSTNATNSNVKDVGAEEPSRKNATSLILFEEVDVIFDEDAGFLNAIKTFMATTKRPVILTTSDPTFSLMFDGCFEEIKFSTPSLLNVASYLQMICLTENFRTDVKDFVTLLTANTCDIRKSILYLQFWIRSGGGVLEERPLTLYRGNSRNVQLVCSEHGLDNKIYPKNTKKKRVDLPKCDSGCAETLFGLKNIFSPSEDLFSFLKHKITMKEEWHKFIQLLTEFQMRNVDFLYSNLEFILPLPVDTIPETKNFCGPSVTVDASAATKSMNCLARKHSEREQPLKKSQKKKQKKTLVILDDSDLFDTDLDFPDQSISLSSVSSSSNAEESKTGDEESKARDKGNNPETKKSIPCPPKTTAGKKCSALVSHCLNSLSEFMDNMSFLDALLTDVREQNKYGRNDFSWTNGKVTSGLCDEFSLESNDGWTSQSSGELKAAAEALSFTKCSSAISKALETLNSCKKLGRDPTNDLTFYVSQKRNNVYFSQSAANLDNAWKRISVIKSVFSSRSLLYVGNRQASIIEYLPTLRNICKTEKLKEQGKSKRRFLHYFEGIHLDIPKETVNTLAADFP
# In short: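 Quantitative HTS in HEK293T cells carrying luciferase-tagged ELG1, stimulated with 5-fluorouridine alongside compound for 16 hr. Loss of luciferase signal marks inhibition of ELG1 response.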
# [15] = Nrf2 qHTS screen for inhibitors: Validation (AID 493153; active means well fitted inhibition curve with a large enough effect in the main read-out, with a control signal flat, not every such curve was filed as active); settings: Potency: luciferase luminescence; viability change: measured here: cytotoxicity max response
# In short: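 Dose-response validation uses reporter A549 cells with firefly luciferase under an antioxidant response element. Compounds stay on cells 18-24 h at 37°C, and luminescence indicates Nrf2-driven transcription.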
# [16] = target: Ubiquitin carboxyl-terminal hydrolase 1 (Homo sapiens) (UniProt O94782); assay: Inhibitors of USP1/UAF1: Pilot qHTS (AID 504865);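 further: rhodamine fluorescence freed from ubiquitin-rhodamine substrate followed over time; top concentration of the series differs between compounds; nearly all actives have a fitted effect of over 35% in size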
# In short: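 Deubiquitinase activity followed as kinetic rhodamine fluorescence release from 150 nM Ub-Rho. 1 nM USP1/UAF1 with compound, after 15 min room-temperature preincubation, in HEPES pH 7.8 buffer containing TCEP, EDTA, BSA and Tween-20.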
# [17] = qHTS for Inhibitors of ATXN expression: Validation of Cytotoxic Assay (AID 588349);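 further: cells exposed to compound for 72 hr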
# In short: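 HEK293, compound dose series, 72 hr / 37 degrees C; viability via CellTiter Glo (intracellular ATP).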
# [18] = qHTS for Inhibitors of ATXN expression: Validation (AID 588378); further: series mostly up to about 57 µM; nearly all actives have a fitted effect of over 75% in size
# In short: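 Luciferase luminescence (Bright-Glo) from an ATXN2-FFLuc HEK293 line after 24 h compound exposure at 37 °C, preceded by a CellTiter-Fluor fluorescence viability read. Serial dilutions of a reference ATXN2 inhibitor and a luciferase inhibitor served as controls.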
SMILES,outcome [1],outcome [2],Potency [3],Potency [4],Potency [5],Potency [6],activation [7],outcome [8],Potency [9],Potency [10],Potency [11],Potency [12],Potency [13],Potency [14],Potency [15],viability change [15],Potency [16],Potency [17],Potency [18]
CCCC(=O)NCCc1c2n(c3ccc(OC)cc13)CCCc1ccccc1-2,inactive,inactive,inactive,inactive,inactive,inactive,-9.25% (inactive),inactive,inactive,inactive,inactive,inactive,inactive,–,–,–,–,–,–
CC(=O)[C@H]1CCC2C3CC=C4C[C@@H](OS(=O)(=O)O)CC[C@]4(C)C3CC[C@@]21C (some centres not stated),inactive,inactive,inactive,inactive,inactive,–,-0.125% (inactive),inactive,inactive,inactive,inactive,inactive,–,inactive,inactive,2.24%,inactive,inactive,inactive
O=c1onc2n1-c1cc(Br)ccc1OC2,inactive,inactive,inactive,inactive,–,inactive,1.75% (inactive),inactive,–,inactive,inactive,inactive,inactive,inactive,inactive,-3.61%,–,inactive,inactive
NCCCNCCCCNCCCN,inactive,inactive,inactive,inactive,inactive,–,0.688% (inactive),inactive,inactive,inactive,inactive,inactive,inactive,inactive,inactive,-11.3%,inactive,inactive,inactive
CC(/C=C/c1cccc(Oc2ccc(F)cc2)c1)N(O)C(N)=O (configuration not stated),inactive,inactive,inactive,inactive,inactive,–,1% (inactive),inactive,inactive,inactive,inactive,–,inactive,–,inactive,3.6%,inactive,inactive,inactive
COc1ccc2c(c1)CCC1C2CC[C@@]2(C)C1CC[C@@H]2NCCCCCCN1C(=O)C=CC1=O (some centres not stated),inactive,inactive,inactive,inactive,inactive,–,0.25% (inactive),–,inactive,inactive,inactive,inactive,inactive,inactive,inactive,-5.2%,–,inactive,inactive
C[C@@]1(C2CCCC2)Cc2cc(OCC(=O)O)c(Cl)c(Cl)c2C1=O,inactive,inactive,inactive,inactive,–,inactive,1.25% (inactive),inactive,inactive,inactive,inactive,inactive,inactive,inactive,inactive,-4.41%,inactive,inactive,inactive
CCCC[C@@]1(C2CCCC2)Cc2cc(OCC(=O)O)c(Cl)c(Cl)c2C1=O,inactive,inactive,inactive,inactive,–,inactive,1.19% (inactive),inactive,inactive,inactive,inactive,inactive,inactive,inactive,inactive,-6.32%,–,inactive,–
N=C(N)SCCc1cnc[nH]1,inactive,inactive,inactive,inactive,inactive,–,-0.375% (inactive),inactive,inactive,inactive,inactive,–,inactive,–,inactive,-8.6%,inactive,inactive,inactive
N[C@H](C(=O)O)[C@H](O)C(=O)O,inactive,inactive,inactive,inactive,inactive,–,0.0625% (inactive),inactive,–,inactive,–,inactive,inactive,–,inactive,7.86%,inactive,inactive,inactive
CNc1ncnc2c1ncn2[C@H]1C[C@H](OP(=O)(O)O)[C@@H](COP(=O)(O)O)O1,inactive,inactive,inactive,inactive,inactive,–,1.25% (inactive),inactive,inactive,inactive,inactive,–,inactive,inactive,inactive,-10.4%,inactive,inactive,inactive
O=c1ccc2c(OCCCCc3ccccc3)c3ccoc3cc2o1,inactive,inactive,inactive,inactive,inactive,–,-9.69% (inactive),inactive,inactive,inactive,inactive,–,inactive,inactive,inactive,4.36%,inactive,inactive,inactive
COc1ccc(CCN(C)CCc2ccc(OC)c(OC)c2)cc1OC,inactive,inactive,inactive,inactive,inactive,–,-4.19% (inactive),inactive,inactive,inactive,inactive,–,inactive,–,inactive,4.35%,inactive,inactive,inactive
CC(C)C[C@H](NC(=O)[C@H](O)[C@H](N)Cc1ccccc1)C(=O)O,inactive,inactive,inactive,inactive,–,inactive,-0.0625% (inactive),inactive,inactive,inactive,inactive,inactive,–,inactive,inactive,5.98%,–,inactive,inactive
